These results are taken from PubChem BioAssay AID1851 (National Center for Advancing Translational Sciences (NCATS), 2009).

Molecules are shown by their SMILES. Among all 16,000 compounds or so, about 5,100 (32%) were called active. About 25% were inconclusive and are not listed. This is one part of the list. A number with no mark means an inactive call. Calls come from the whole dose curve; as a rule, active = well fitted curve in the direction sought with a large enough effect; inconclusive = small, poorly fitted or top-dose-only effect, or effect the other way; inactive = no such curve, though single readings can be large or run the other way.
% is set by controls: 0 for no effect and ±100 for the full control effect.

For the assay, the target named is Cytochrome P450 3A4 (Homo sapiens) (UniProt P08684). As to the kind of experiment: Cytochrome panel assay with activity outcomes. To be noted: recombinant CYP, pro-luciferin dealkylation, luminescence, p450-cyp3a4; series mostly up to 57.1 µM; activity, negative = inhibition: at the top concentration.
Sequence of Cytochrome P450 3A4 (Homo sapiens) (P08684 whole entry, looked up): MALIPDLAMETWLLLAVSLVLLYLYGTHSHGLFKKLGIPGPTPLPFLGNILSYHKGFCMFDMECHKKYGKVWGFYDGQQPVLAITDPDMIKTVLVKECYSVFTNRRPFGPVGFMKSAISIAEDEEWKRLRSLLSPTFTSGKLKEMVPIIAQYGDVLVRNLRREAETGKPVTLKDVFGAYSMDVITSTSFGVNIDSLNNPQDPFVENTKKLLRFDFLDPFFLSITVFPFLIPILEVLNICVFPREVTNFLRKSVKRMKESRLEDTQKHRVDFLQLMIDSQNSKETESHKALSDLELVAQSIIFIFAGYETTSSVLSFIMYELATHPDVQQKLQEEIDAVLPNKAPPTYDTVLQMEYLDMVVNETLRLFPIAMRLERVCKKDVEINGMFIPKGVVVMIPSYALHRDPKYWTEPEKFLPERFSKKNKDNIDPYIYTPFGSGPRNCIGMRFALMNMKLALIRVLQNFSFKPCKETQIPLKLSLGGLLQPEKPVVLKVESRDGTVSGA
The AC50 is the concentration giving half of the maximal activity seen. For the molecule `COc1cc(/C=N/O)cc(Br)c1OCc1ccc(Cl)cc1`, the AC50 is 15.8 µM (active).

On to `CS(=O)(=O)Nc1cccc(-c2nc(Nc3ccccc3)c3ccccc3n2)c1`, for which the AC50 was 10 µM (active).

Regarding `CN1CCN(/C=N/C2=C(C#N)C(c3ccccc3)C3=C(CC(C)(C)CC3=O)O2)CC1` (configuration not stated), the activity, negative = inhibition was 1.82% [at 2.29 µM].

As to `Cc1noc(C)c1COc1ccc(C(=O)NCC2CCCO2)cc1` (configuration not stated), the “activity, negative = inhibition” value is -6.7%.

As for `Cc1c(CCO)c(=O)n(-c2ccccc2)n1S(=O)(=O)c1c(Cl)cc(Cl)cc1Cl`, the half-maximal activity concentration (AC50) was 4.47 µM (active).

Regarding `COc1ccccc1-c1ccc2ncnc(NCCN3CCOCC3)c2c1`, the AC50 is 7.94 µM (active).

On to `Cc1cc2c(nc1C)CCCN2C[C@H](O)CN1CCCc2nc(-c3ccc(Br)cc3)ccc21`, for which the AC50 is 3.98 µM (active).

As for `Cc1ccc(Sc2nc(-c3ccccc3)ccc2C#N)cc1`, the AC50 is 20 µM (active).

Regarding `CCn1c(SCC(=O)c2ccccc2)nnc1-c1cccs1`, the concentration at half-maximal activity (AC50) was 8.91 µM (active).

Consider `CCn1c(CSCc2ccc(C)cc2)nnc1SCC(=O)NCc1ccccc1`, for which the concentration at half-maximal activity (AC50) was 7.94 µM (active).

For the molecule `Cc1c(Cl)cccc1NC(=O)c1ccc(-n2ccnc2)nc1`, the AC50 was 0.0398 µM (active).

Turning to `C[C@H]1C=C2C=C[C@H](C)[C@H](CC[C@@H]3C[C@@H](O)CC(=O)O3)[C@H]2[C@@H](OC(=O)[C@@H](C)CCO)C1`, the AC50 was 12.6 µM (active).

For `O=C(O)c1ccc(Nc2ccnc3cc(Cl)ccc23)cc1O`, the activity, negative = inhibition was -7.77% [at 11.4 µM].

As for `NC(=O)c1ncn([C@@H]2O[C@@H](CO)[C@@H](O)[C@H]2O)c1O`, the “activity, negative = inhibition” value was -3.29%.

Turning to `Cc1cnc(CNc2ncnc3ccc(-c4ccc5c(c4)OCO5)cc23)cn1`, the half-maximal activity concentration (AC50) was 2.51 µM (active).

As for `COc1ncc2nc(CCc3ccccc3)c(=O)n(CCc3ccccc3)c2n1`, the AC50 is 3.16 µM (active).

For the molecule `COc1cccc(-c2nccc(NCc3cccc(C)c3)n2)c1`, the AC50 was 3.98 µM (active).

Take `Cn1c(=O)c2cc(S(=O)(=O)NCCC(=O)Nc3ccc(Cl)cc3)ccc2n(C)c1=O`: the “activity, negative = inhibition” value is -20.7%.

`CC1=C(C(=O)OCc2ccccc2)C(c2ccccc2)NC(=O)N1CCCCCC(=O)O` (configuration not stated): the “activity, negative = inhibition” value is -1.28%.

With `Cc1ccc(S(=O)(=O)N2CCN(Cc3ccccc3C(F)(F)F)CC2)cc1`, the half-maximal activity concentration (AC50) was 8.91 µM (active).

Take `c1ccc2cc(-c3cc(-c4cc(-c5ccc6ccccc6c5)on4)no3)ccc2c1`: the activity, negative = inhibition is -8% [at 11.4 µM].

In the case of `COc1ccc(NC(=O)CCSc2cc(C)c3ccccc3n2)cc1`, the half-maximal activity concentration (AC50) was 3.98 µM (active).

As to `Fc1cccc(CSc2ncnc3c2ncn3[C@H]2CCCS2)c1`, the activity, negative = inhibition was -11.8% [at 11.4 µM].

For the molecule `Fc1ccc(Nc2ncncc2-c2ccoc2)cc1`, the AC50 was 0.501 µM (active).

With `Cc1ccc(N=CC2=C(O)CC(c3ccco3)CC2=O)cc1` (configuration not stated), the “activity, negative = inhibition” value was -9.52%.

In the case of `COCC(=O)Nc1ccc(-c2cn3cccnc3n2)cc1`, the AC50 result was “inactive”.

For the molecule `COc1ccc(CNc2ccnc(-c3cccc(C#N)c3)n2)c(OC)c1`, the half-maximal activity concentration (AC50) is 2 µM (active).
